tested on: Plasmodium falciparum; test: GSK_TCMDC: Inhibition of Plasmodium falciparum 3D7 in whole red blood cells, using parasite LDH activity as an index of growth. Test compounds present at 2uM; type: functional

Inhibition, 88%:
CCCC(=O)NC(c1ccc(C)cc1)c1ccc2cccnc2c1O (stereo not given)

Inhibition, 86%:
COc1cccc(N(CCCN2C(=O)c3cccc4cccc(c34)C2=O)C(=O)c2ccccc2C)c1

Inhibition, 99%:
COc1ccc(NC(=O)c2ccc(C=Cc3ccc(C(F)(F)F)cc3)cc2)cc1N1CCN(C)CC1, Cl.Oc1ccccc1Nc1nc(NCc2ccco2)c2ccccc2n1, Cc1nc2ccc3nc(NC(=O)c4ccno4)sc3c2s1, COc1nc2c(CCN3CCC(NCc4ccc5c(c4)NC(=O)CO5)CC3)c(Cl)cnc2cc1F.Cl, O=C(/C=C/c1ccc(C(F)(F)F)cc1)NCCCCCN1CCCN(C(=O)Nc2ccc(Cl)cc2)CC1, O=C(O)C(F)(F)F.O=S(=O)(NCCN1CCCC1)c1ccc(-c2cccc(CNCc3ccc(F)cc3)c2)s1

Inhibition, 93%:
CC(C)c1ccc(NS(=O)(=O)c2cccc(C(=O)NC3CCN(CC4CCCCC4)CC3)c2)cc1.O=C(O)C(F)(F)F, Cl.Fc1ccc2ncc(Cl)c(CCN3CCC(NCc4cc5c(cn4)OCCO5)CC3)c2c1

Inhibition, 94%:
Br.CC1(C)N=C(N)N=C(N)N1OCc1cccc(C#N)c1, O=C(Nc1ccc(Cl)c(C(F)(F)F)c1)N[C@H]1CCN(CCCCCNC(=O)C2CC2c2ccc(Cl)c(Cl)c2)C1 (stereo not given in full)

Inhibition, 96%:
Cc1nc(O)c2c(ccc3ccc(CNc4ccc(C(=O)N[C@@H](CCC(=O)O)C(=O)O)c(F)c4)cc32)n1, CC(=O)O.CCC[C@@H]([C@@H](CC1CCCCC1)C(=O)N[C@H](C(=O)Nc1nccc(N)n1)C(C)(C)C)N(O)C=O, CCOc1cccc(C(=O)Nc2ccc(-c3nc4ccccc4[nH]3)cc2)c1, O=C(NCC1CCC(CNCCc2ccccc2)CC1)Nc1ccc(Cl)c(Cl)c1 (stereo not given)

Inhibition, 92%:
Cn1cccc1C(=O)NCC(CCNc1cc(=O)c2ccccc2[nH]1)NCc1cc(Br)cc(Br)c1 (stereo not given)

Inhibition, 98%:
O=C(O)C(F)(F)F.O=S(=O)(NC1CCN(c2ccnc3cc(Cl)ccc23)C1)c1ccc(F)cc1 (stereo not given), CCN(CCCN1CCCCC1)c1cc(C)nc(Nc2cc(Br)ccc2C)n1.O=C(O)C(F)(F)F, CN(CCCCCN1CCC(NC(=O)Nc2ccc(Oc3ccccc3)cc2)C1)C(=O)/C=C/c1ccc(Cl)c(Cl)c1 (stereo not given), O=C(NCCCCN1CCC(c2ccc3c(c2O)CCCC3)CC1)c1ccc(-c2ccc(Cl)cc2)cc1, CCC(=O)OC(CCN(CC)CC)(c1ccccc1)c1ccccc1, Cc1cc2nc(-c3ccc(/C=C/C(=O)NC4CCN(Cc5ccccc5)CC4)cc3)[nH]c2cc1C

Inhibition, 100%:
CC(C)N(C(=O)CSc1nc2cc(Cl)ccc2c(=O)n1Cc1ccccc1)C(C)C, Cc1cccc2nc(-c3ccc(-c4ccc(NC(=O)Nc5ccc(Cl)cc5)cc4)cc3)[nH]c12, Cc1cc(N(C)C)nc(Nc2ccc(NC(=O)COc3ccccc3)cc2)n1, Fc1ccc2nc(Nc3nc(-c4ccccn4)cs3)sc2c1, O=C(/C=C/c1ccc(Cl)c(Cl)c1)NCCCCCCN1CCCN(C(=O)Nc2ccc(Cl)c(Cl)c2)CC1, COc1ccc(CCN2CCC(Nc3nc4ccccc4n3CCc3ccc(OC)cc3)CC2)cc1.Cl, Cc1ccc(C2CCN(CCCCNC(=O)c3ccc(-c4ccc(C#N)cc4)cc3)CC2)c(O)c1, COc1ccc(CNC2CCN(C)CC2)cc1-c1ccc(S(=O)(=O)NCc2cccnc2)s1.O=C(O)C(F)(F)F, O=C(Nc1cccc(CN2CCCN(Cc3ccc(O)cc3)CC2)c1)c1ccc(Cl)c(Cl)c1.O=C(O)C(F)(F)F, CN(C)CCCNCc1ccc(-c2ccc(CNCCOc3ccccc3)cc2)cc1.O=C(O)C(F)(F)F, COc1ccc(C(=O)C2CCN(CCCCNC(=O)c3ccc(NC(=O)c4cc(Cl)cc(Cl)c4)cc3)CC2)cc1, CN(Cc1ccc(-c2ccc(C(F)(F)F)cc2)cc1)C(=O)Cn1c(CCc2cccc(F)c2F)nc(=O)c2ccc(N3CCN(CCN4CCCCC4)CC3)nc21.O=C(O)C(O)C(O)C(=O)O

Inhibition, 97%:
CC(C)c1cc2c(cc1O)C(Cc1ccccc1Cl)N(C)CC2.Cl (stereo not given), C(=N\Nc1nccc2sc(-c3ccccc3)cc12)/c1cccnc1

Inhibition, 90%:
Cl.Cn1cnc(-c2ccc3c(c2)CCN(CCC2CCC(NC(=O)/C=C/c4ccc(F)cc4)CC2)CC3)c1 (stereo not given), CC(C)NCc1cccc(-c2ccc(NS(=O)(=O)c3cccc4cccnc34)cc2)c1.O=C(O)C(F)(F)F, CC(Nc1nc(Nc2ccc(F)cc2)nc(SCC(N)=O)n1)c1ccccc1 (stereo not given)
